Our source for the binding signal values is PMC7862700, “An all-to-all approach to the identification of sequence-specific readers for epigenetic DNA modifications on cytosine”.

What all share (assay): DAPPL (digital affinity profiling via proximity ligation, sequencing); 10 mM Tris-HCl pH 7.5, 50 mM NaCl, 1 mM DTT, 4% glycerol, room temperature, 30 min; GST-TFs on glutathione beads, 16-mer random dsDNA library, 0.1% formaldehyde crosslink after washing; high values mean tight binding
Details in all cases: protein: recombinant; tags: N-terminal GST; dsDNA, one strand shown

One test concerns the target T1, FLI1 (Homo sapiens, UniProt Q01543 1-452).
T1 sequence: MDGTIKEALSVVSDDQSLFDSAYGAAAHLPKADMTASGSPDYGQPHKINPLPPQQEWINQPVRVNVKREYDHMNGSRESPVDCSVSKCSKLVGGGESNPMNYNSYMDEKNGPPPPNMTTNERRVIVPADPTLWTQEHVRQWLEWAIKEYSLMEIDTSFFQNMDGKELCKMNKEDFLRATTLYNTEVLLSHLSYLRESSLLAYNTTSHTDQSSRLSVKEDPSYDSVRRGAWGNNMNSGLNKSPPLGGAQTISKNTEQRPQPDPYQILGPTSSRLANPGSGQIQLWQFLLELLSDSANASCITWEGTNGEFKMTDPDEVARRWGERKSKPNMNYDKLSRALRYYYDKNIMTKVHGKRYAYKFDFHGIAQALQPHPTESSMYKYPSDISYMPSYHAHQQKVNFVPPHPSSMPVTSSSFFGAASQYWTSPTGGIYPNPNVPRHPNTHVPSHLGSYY
The method, boiled down: (§1)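 Binding signal is given per hexamer as its read frequency for a factor divided by its frequency in the tag-only sample. GST-fused human transcription factors were expressed in yeast, captured on glutathione beads, barcoded with DNA and pooled with that sample, then incubated with 200 nmole of a 16-mer random double-stranded DNA library in Tris/NaCl/DTT/glycerol buffer for 30 min at room temperature. The pools were then washed, crosslinked, proximity-ligated, amplified by PCR and sequenced on an Illumina NextSeq500.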

For the next test, the target named is T2, ELK1 (Homo sapiens, UniProt P19419 1-428).
T2 sequence: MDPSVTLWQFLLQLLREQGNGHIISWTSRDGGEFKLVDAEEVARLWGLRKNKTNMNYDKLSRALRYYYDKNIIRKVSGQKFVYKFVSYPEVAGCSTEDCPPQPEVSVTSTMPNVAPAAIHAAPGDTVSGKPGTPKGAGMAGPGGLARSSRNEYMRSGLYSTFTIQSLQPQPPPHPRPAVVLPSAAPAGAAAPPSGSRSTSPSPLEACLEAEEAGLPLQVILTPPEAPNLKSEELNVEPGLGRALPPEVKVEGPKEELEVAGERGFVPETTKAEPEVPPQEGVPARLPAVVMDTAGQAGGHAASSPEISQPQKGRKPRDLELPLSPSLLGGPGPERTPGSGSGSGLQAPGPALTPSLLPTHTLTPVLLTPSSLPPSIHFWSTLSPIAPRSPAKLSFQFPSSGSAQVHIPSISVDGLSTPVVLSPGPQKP
The method, boiled down: as §1

For the next test, the target named is T3, GABPA (Homo sapiens, UniProt Q06546 1-454).
T3 sequence: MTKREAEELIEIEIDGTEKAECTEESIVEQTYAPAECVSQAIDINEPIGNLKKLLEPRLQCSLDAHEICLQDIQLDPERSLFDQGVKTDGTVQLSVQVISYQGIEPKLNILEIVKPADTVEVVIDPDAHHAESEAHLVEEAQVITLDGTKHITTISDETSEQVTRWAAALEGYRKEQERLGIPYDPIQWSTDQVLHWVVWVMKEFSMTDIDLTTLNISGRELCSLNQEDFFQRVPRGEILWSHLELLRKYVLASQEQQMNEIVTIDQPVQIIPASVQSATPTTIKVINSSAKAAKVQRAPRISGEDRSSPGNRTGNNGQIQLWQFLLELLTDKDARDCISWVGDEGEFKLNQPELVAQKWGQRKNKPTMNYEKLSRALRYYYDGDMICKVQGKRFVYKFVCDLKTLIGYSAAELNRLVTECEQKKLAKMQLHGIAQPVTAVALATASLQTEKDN
The method, boiled down: as §1

A further test deals with T4, ERG (Homo sapiens, UniProt P11308 1-479).
T4 sequence: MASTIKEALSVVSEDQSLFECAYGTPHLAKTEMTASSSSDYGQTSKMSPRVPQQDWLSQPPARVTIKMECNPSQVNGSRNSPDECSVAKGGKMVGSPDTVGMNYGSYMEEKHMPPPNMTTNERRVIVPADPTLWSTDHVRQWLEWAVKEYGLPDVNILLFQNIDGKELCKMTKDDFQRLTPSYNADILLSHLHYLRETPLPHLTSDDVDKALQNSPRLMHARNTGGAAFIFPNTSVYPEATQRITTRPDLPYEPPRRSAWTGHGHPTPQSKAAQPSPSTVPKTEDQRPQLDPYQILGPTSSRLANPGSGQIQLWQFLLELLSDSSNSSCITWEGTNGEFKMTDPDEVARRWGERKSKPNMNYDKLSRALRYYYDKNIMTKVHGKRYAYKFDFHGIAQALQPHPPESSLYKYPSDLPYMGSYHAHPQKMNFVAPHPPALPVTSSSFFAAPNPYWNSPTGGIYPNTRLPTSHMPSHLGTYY
The method, boiled down: as §1

In a further test the target is ELF1 (Homo sapiens, UniProt P32519 1-619). The method, boiled down:
as §1

The target of a further test is T5, EHF (Homo sapiens, UniProt Q9NZC4 1-300).
T5 sequence: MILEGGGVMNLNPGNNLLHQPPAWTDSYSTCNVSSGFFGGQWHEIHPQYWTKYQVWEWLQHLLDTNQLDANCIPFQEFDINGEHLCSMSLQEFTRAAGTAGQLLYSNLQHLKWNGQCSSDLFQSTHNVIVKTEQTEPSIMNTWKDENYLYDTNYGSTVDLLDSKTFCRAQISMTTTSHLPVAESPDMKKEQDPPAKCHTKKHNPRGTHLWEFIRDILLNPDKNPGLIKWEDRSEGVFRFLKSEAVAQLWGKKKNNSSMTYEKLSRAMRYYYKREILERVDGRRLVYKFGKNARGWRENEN
The method, boiled down:
as §1

A further test deals with SPI1 (Homo sapiens, UniProt P17947 1-270). The method, boiled down: as §1
The next test has as its target SPIB (Homo sapiens, UniProt Q01892 1-262). The method, boiled down:
as §1

Another test addresses T6, ELK3 (Homo sapiens, UniProt P41970 1-407).
T6 sequence: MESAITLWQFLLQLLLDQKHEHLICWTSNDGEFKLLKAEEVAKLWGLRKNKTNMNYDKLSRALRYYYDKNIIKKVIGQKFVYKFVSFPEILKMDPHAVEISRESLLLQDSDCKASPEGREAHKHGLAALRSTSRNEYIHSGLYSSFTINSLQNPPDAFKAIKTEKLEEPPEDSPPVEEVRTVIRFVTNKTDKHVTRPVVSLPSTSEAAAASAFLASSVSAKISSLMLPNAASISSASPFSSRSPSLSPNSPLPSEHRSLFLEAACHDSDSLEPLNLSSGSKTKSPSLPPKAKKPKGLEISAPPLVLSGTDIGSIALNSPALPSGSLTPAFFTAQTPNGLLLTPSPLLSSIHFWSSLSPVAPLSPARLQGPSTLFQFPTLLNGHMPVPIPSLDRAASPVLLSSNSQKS
The method, boiled down:
as §1

SPIB, sequence (Q01892 whole entry): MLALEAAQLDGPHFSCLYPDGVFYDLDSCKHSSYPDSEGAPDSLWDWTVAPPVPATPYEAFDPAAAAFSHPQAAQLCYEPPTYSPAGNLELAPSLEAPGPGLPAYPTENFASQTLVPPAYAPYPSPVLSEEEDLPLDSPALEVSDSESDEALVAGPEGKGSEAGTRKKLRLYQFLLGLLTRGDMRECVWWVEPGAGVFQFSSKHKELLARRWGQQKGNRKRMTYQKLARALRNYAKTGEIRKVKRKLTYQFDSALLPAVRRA
ELF1, sequence (P32519 whole entry): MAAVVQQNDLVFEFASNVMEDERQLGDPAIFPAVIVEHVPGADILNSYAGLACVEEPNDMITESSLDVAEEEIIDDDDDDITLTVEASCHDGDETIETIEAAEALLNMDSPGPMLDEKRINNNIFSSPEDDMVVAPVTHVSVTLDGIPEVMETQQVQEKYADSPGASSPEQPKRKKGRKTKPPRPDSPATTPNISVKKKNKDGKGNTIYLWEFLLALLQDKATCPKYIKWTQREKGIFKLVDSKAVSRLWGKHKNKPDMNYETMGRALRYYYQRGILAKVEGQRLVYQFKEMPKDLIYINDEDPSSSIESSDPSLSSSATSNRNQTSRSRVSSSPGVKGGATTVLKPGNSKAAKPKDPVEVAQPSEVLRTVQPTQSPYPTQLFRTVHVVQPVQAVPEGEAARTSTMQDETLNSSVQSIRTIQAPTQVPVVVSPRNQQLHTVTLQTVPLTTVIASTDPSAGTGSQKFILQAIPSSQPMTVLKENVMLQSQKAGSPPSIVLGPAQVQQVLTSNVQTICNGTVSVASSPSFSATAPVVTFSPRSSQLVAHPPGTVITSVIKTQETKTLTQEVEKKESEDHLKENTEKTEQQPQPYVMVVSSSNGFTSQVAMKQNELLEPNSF

Take GGTTCC: the binding signal with FLI1 was 1.52 fold enrichment (6-mer frequency, TF over GST control); with ELK1, 1.64 fold enrichment (6-mer frequency, TF over GST control); in the test with GABPA, 1.37 fold enrichment (6-mer frequency, TF over GST control); in the test with ERG, 1.54 fold enrichment (6-mer frequency, TF over GST control); with ELF1, 1.53 fold enrichment (6-mer frequency, TF over GST control); in the test with EHF, 1.59 fold enrichment (6-mer frequency, TF over GST control). In addition, the binding signal in the test with SPI1 is 1.75 fold enrichment (6-mer frequency, TF over GST control); with SPIB, 1.59 fold enrichment (6-mer frequency, TF over GST control); with ELK3, 1.52 fold enrichment (6-mer frequency, TF over GST control).
Take GCCCTC: the binding signal with FLI1 was 1.12 fold enrichment (6-mer frequency, TF over GST control); in the test with ELK1, 1.18 fold enrichment (6-mer frequency, TF over GST control); with GABPA it was 1.25 fold enrichment (6-mer frequency, TF over GST control); with ERG it was 1.11 fold enrichment (6-mer frequency, TF over GST control); with ELF1, 1.17 fold enrichment (6-mer frequency, TF over GST control); with EHF, 1.18 fold enrichment (6-mer frequency, TF over GST control). Moreover, the binding signal in the test with SPI1 is 1.1 fold enrichment (6-mer frequency, TF over GST control); in the test with SPIB, 1.18 fold enrichment (6-mer frequency, TF over GST control); with ELK3 it was 1.15 fold enrichment (6-mer frequency, TF over GST control).
As for GAACAT, the binding signal is 1.01 fold enrichment (6-mer frequency, TF over GST control) with FLI1; 1.02 fold enrichment (6-mer frequency, TF over GST control) in the test with ELK1; 1.09 fold enrichment (6-mer frequency, TF over GST control) with GABPA; 1.03 fold enrichment (6-mer frequency, TF over GST control) with ERG; 1.02 fold enrichment (6-mer frequency, TF over GST control) in the test with ELF1; 1.05 fold enrichment (6-mer frequency, TF over GST control) with EHF. In addition, the binding signal with SPI1 is 1.04 fold enrichment (6-mer frequency, TF over GST control); in the test with SPIB, 1.01 fold enrichment (6-mer frequency, TF over GST control); in the test with ELK3, 1.16 fold enrichment (6-mer frequency, TF over GST control).
As for TGGTAG, the binding signal in the test with FLI1 was 1.1 fold enrichment (6-mer frequency, TF over GST control); with ELK1, 1.02 fold enrichment (6-mer frequency, TF over GST control); with GABPA, 1.08 fold enrichment (6-mer frequency, TF over GST control); with ERG it was 1 fold enrichment (6-mer frequency, TF over GST control); in the test with ELF1, 1.05 fold enrichment (6-mer frequency, TF over GST control); with EHF it was 1.11 fold enrichment (6-mer frequency, TF over GST control). Further, the binding signal with SPI1 was 1.03 fold enrichment (6-mer frequency, TF over GST control); with SPIB, 1.15 fold enrichment (6-mer frequency, TF over GST control); in the test with ELK3, 1.11 fold enrichment (6-mer frequency, TF over GST control).
For the sequence TGGCAG, the binding signal in the test with FLI1 is 1.19 fold enrichment (6-mer frequency, TF over GST control); in the test with ELK1 it was 1.09 fold enrichment (6-mer frequency, TF over GST control); with GABPA, 1.07 fold enrichment (6-mer frequency, TF over GST control); with ERG, 1.01 fold enrichment (6-mer frequency, TF over GST control); with ELF1 it was 1.06 fold enrichment (6-mer frequency, TF over GST control); with EHF it was 1.11 fold enrichment (6-mer frequency, TF over GST control). The binding signal was 1.1 fold enrichment (6-mer frequency, TF over GST control) with SPI1; 1.12 fold enrichment (6-mer frequency, TF over GST control) in the test with SPIB; 1.21 fold enrichment (6-mer frequency, TF over GST control) with ELK3.
With AAGTCA, the binding signal with FLI1 was 1.18 fold enrichment (6-mer frequency, TF over GST control); with ELK1 it was 1.24 fold enrichment (6-mer frequency, TF over GST control); in the test with GABPA, 1.15 fold enrichment (6-mer frequency, TF over GST control); in the test with ERG it was 1.26 fold enrichment (6-mer frequency, TF over GST control); in the test with ELF1, 1.17 fold enrichment (6-mer frequency, TF over GST control); in the test with EHF it was 1.15 fold enrichment (6-mer frequency, TF over GST control). In addition, the binding signal in the test with SPI1 was 1.3 fold enrichment (6-mer frequency, TF over GST control); with SPIB it was 1.11 fold enrichment (6-mer frequency, TF over GST control); in the test with ELK3 it was 1.28 fold enrichment (6-mer frequency, TF over GST control).
With ATGATC, the binding signal was 1.2 fold enrichment (6-mer frequency, TF over GST control) with FLI1; 1.17 fold enrichment (6-mer frequency, TF over GST control) in the test with ELK1; 1.3 fold enrichment (6-mer frequency, TF over GST control) with GABPA; 1.1 fold enrichment (6-mer frequency, TF over GST control) with ERG; 1.22 fold enrichment (6-mer frequency, TF over GST control) with ELF1; 1.28 fold enrichment (6-mer frequency, TF over GST control) in the test with EHF. Further, the binding signal with SPI1 was 1.15 fold enrichment (6-mer frequency, TF over GST control); with SPIB, 1.18 fold enrichment (6-mer frequency, TF over GST control); with ELK3, 1.31 fold enrichment (6-mer frequency, TF over GST control).
On to CCCCTG, for which the binding signal in the test with FLI1 was 1.22 fold enrichment (6-mer frequency, TF over GST control); in the test with ELK1 it was 1.23 fold enrichment (6-mer frequency, TF over GST control); in the test with GABPA, 1.26 fold enrichment (6-mer frequency, TF over GST control); with ERG it was 1.18 fold enrichment (6-mer frequency, TF over GST control); with ELF1, 1.22 fold enrichment (6-mer frequency, TF over GST control); with EHF, 1.17 fold enrichment (6-mer frequency, TF over GST control). Moreover, the binding signal in the test with SPI1 was 1.25 fold enrichment (6-mer frequency, TF over GST control); with SPIB it was 1.1 fold enrichment (6-mer frequency, TF over GST control); in the test with ELK3, 1.27 fold enrichment (6-mer frequency, TF over GST control).
